About 390 (26%) of roughly 1,500 compounds were called active. The list is a sample of the results. Entries with a potency or affinity are not part of this list. Values without a mark were called inactive. The rule behind the calls is not given here.
The molecules below were run against Histone-lysine N-methyltransferase NSD2 (Homo sapiens) (UniProt O96028) (assay: blockers of NSD2 H4 peptide methylation – biochemical, AlphaScreen, cherry-picked samples, dose response (AID 1053173;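 note: 0% = neutral control wells and -100% = positive control wells on each plate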)). Conditions: 120 min; series mostly up to 10 µM; activity change, negative = inhibition: at the top concentration.
Sequence of Histone-lysine N-methyltransferase NSD2 (Homo sapiens) (O96028 whole entry, looked up): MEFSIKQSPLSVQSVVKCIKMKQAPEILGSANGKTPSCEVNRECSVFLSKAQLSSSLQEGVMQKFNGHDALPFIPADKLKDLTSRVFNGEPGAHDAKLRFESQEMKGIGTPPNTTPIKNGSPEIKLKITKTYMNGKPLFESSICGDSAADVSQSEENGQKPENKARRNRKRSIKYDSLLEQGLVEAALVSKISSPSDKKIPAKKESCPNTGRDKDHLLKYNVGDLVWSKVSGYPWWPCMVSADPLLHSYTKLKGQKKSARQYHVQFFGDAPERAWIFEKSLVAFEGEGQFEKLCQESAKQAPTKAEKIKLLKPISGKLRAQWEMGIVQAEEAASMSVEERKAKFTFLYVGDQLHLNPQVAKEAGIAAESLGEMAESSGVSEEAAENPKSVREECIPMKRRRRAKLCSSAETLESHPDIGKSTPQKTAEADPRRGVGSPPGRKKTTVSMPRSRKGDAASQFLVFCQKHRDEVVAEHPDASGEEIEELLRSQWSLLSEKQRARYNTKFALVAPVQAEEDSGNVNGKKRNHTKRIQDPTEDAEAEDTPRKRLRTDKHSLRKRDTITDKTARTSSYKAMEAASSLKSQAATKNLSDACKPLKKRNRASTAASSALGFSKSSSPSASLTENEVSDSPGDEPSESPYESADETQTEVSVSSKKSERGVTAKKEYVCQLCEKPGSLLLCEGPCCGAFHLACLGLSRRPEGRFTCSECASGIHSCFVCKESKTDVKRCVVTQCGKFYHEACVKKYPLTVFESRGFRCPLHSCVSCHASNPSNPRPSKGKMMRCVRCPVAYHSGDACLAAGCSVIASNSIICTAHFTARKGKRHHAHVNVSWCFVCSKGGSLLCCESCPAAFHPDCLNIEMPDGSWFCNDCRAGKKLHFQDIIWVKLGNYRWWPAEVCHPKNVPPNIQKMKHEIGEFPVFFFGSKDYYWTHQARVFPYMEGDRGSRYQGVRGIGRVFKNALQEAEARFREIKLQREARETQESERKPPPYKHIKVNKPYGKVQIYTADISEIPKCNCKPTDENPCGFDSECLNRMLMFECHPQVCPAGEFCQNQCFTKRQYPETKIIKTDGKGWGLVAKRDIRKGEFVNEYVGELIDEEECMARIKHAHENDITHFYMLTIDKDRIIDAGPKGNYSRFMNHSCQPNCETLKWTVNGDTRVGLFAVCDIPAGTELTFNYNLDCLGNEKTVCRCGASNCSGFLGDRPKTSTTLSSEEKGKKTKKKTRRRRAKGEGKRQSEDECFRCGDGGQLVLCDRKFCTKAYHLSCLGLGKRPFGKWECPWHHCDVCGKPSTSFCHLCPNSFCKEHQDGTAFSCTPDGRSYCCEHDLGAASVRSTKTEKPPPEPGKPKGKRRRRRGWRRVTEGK

| Structure (SMILES) | activity change, negative = inhibition |
| --- | --- |
| O=C(OCc1cnc(Cl)s1)c1cccs1 | -1.1% |
| Cc1ccc(N2CS(=O)(=O)/C(=C/N(C)C)C2=O)cc1 | 5.06% |
| Cn1c(CSCc2ccccc2)nnc1SCC(=O)Nc1nccs1 | 0.187% |
| O=C(CC1C(=O)N(c2ccccc2)C(=S)N1c1ccccc1)c1ccc(Br)cc1 (centres undefined) | -0.56% |
| CCn1c(O)c(/C=N/n2cnnc2)sc1=S | 0.542% |
| CCOc1ccc(-c2nnc(SCc3nc4ccccc4[nH]3)n2N)cc1 | -2.78% |
| CCOC(=O)C(Oc1ccc2c(-c3ccc(OC)cc3)cc(=O)oc2c1C)c1ccccc1 (centres undefined) | -0.617% |
| CCOC(=O)c1c(C#N)c(SCC(=O)Nc2ccc(OC)cc2)nc2c1CN(CC)CC2 | -3.26% |
| COc1ccc(OCCSc2nnc(CCNC(=O)c3ccc(Cl)c(Cl)c3)n2C)cc1 | 1.83% |
| COc1cccc(CN2C(=O)C(C)N(C(=O)c3c(F)cccc3F)c3ccccc32)c1 (centres undefined) | -4.93% |
| CN1CCN(c2ccc(S(=O)(=O)N3CCOCC3)cc2NC(=O)COc2ccc(F)cc2Cl)CC1 | -1.77% |
| COc1ccc(C2C(C(=O)/C=C/c3ccco3)=C(O)C(=O)N2CCN2CCOCC2)cc1OC (centres undefined) | 2.35% |
| COc1ccc(CCNC(=O)Nc2ccc3c(c2)c(=O)n(C)n3CC=C(C)C)cc1OC | 1.5% |
| CCc1nnc(NC(=O)c2ccc3ccccc3n2)s1 | -0.466% |
| CCc1nnc(NC(=O)c2ccc(COc3ccccc3)o2)s1 | 0.577% |
| CCC1(c2ccc(F)cc2)NC(=O)N(CC(=O)N(CCC#N)c2ccccc2)C1=O (centres undefined) | -0.318% |
| Cc1ccc(S(=O)(=O)N(C)C)cc1NC(=O)/C=C/c1cccs1 | 1.54% |
| CC1(C)Cc2sc3c(=O)[nH]c(=S)[nH]c3c2CO1 | 1.02% |
| CCOc1ccc(N2CC(C(=O)NCCc3c[nH]c4ccc(OC)cc34)CC2=O)cc1 (centres undefined) | 0.809% |
| Cc1ccc(NC(=O)Cn2nnc(C(=O)NCc3ccccc3)c2N)cc1C | -0.362% |
| Cc1cc(C(=O)COC(=O)c2ccc([N+](=O)[O-])o2)c(C)n1CC1CCCO1 (centres undefined) | -9.09% |
| COc1ccc(C(c2c(C)[nH]n(-c3ccccc3)c2=O)c2c(C)[nH]n(-c3ccccc3)c2=O)cc1OC | -9% |
| C/C(CC(=O)Nc1ccccn1)=N\NC(=O)C(=O)Nc1cccc(Cl)c1C | -0.689% |

| Structure (SMILES) | activity change, negative = inhibition |
| --- | --- |
| COCCN(C(=O)CCC(=O)Nc1ccccn1)C(C(=O)NC(C)C)c1ccc(C)cc1 (centres undefined) | -2.62% |
| Cc1ccc(C(C[N+](=O)[O-])c2c(C)[nH]n(-c3ccccc3)c2=O)cc1 (centres undefined) | -2.59% |
| Cc1[nH]n(-c2ccccc2)c(=O)c1C(C[N+](=O)[O-])c1ccc(F)cc1 (centres undefined) | 1.48% |
| CCN(CC)C(=O)COC(=O)C1=NN(c2cc(C)ccc2C)C(=O)CC1 | -3.17% |
| COC(=O)CCCC(=O)NC1CC(C)(C)Cc2c1cnn2-c1ccc(C)cc1 (centres undefined) | -0.494% |
| C=CCn1c(SCc2ccc(C#N)cc2)nnc1-c1ccc(C)cc1 | -2.38% |
| C=CCn1c(SCC(=O)N2CCN(c3ccccc3)CC2)nnc1-c1ccco1 | -4.63% |
| Cc1cccc(-c2nnc(SCC(=O)c3ccc(O)cc3O)n2C)c1 | 0.938% |
| CN(C)c1cccc2c1c(NC(=O)Nc1ccccc1)nn2C | -5.26% |
| O=C(c1ccc2c(c1)OCO2)C1CCCN(Cc2ccc3cccc(F)c3n2)C1 (centres undefined) | -1.24% |
| CCNc1ccccc(C(=O)/C=C/c2ccc3c(c2)OCO3)c1=O | -2.99% |
| CC(Cc1c[nH]c2ccccc12)C(=O)NCc1ccco1 (centres undefined) | -7.92% |
| CCOC(=O)N1CCN(C2=Nc3cccc4cccc2c34)CC1 | 0.355% |
| CSc1ncccc1C(=O)Nc1nc2c(C)cccc2s1 | 4.37% |
| Nc1ncnc(NCc2ccccc2)c1[N+](=O)[O-] | 0.484% |
| COc1ccc(COc2ncnc3ccc(Br)cc23)cc1F | 1.25% |
| COc1ccc(CCNC(=O)C2CCN(C(=O)c3ccccc3C)CC2)cc1 | 0.092% |
| Cc1cccc(N(CC(=O)NC(C)(C)C)C(=O)CS(=O)CC(=O)Nc2ccc3c(c2)OCO3)c1 (centres undefined) | 0.013% |
| CC(=O)N1CCN(Cc2nc3cc(NC(=O)Cn4nc(C)c5ccccc5c4=O)ccc3n2C)CC1 | 1.58% |
| [O-][n+]1cccc2c(Br)cc(Br)c(O)c21 | -3.88% |
| OC(COc1ccc2ccccc2c1Cl)CN1CCOCC1 (centres undefined) | -1.1% |
| CCCCN(CC)CCNC(=O)CN(C)S(=O)(=O)c1ccc2c(c1)c(=O)n(C)c(=O)n2C | -9.9% |
| Cc1ccc(C(=O)Nc2ccc(CC(=O)O)cc2)o1 | -1.83% |

| Structure (SMILES) | activity change, negative = inhibition |
| --- | --- |
| CCCc1cc(Nc2ccccc2C)n2ncnc2n1 | 6.66% |
| N#Cc1c(SCC(=O)OCc2ccccc2)nsc1SCC(=O)OCc1ccccc1 | -2.54% |
| Cc1cc(Cl)ccc1OCCCC(=O)N1CCOCC1 | 1.3% |
| CCN(CC)Cc1c(O)c(Cl)cc2c(C)cc(=O)oc12 | -7.42% |
| O=S(=O)(c1ccc(-c2nnco2)cc1)N1CCCCC1 | -4.33% |
| O=C(c1ccc(N2CCOCC2)c([N+](=O)[O-])c1)N1CCN(Cc2ccccc2)CC1 | -3.51% |
| O=C1CC(N2CCOCC2)=NN1c1ccc([N+](=O)[O-])cc1 | -2.73% |
| O=C(CSc1nnc2ccccn12)NNC(=O)c1ccc([N+](=O)[O-])cc1 | -0.222% |
| c1cc(-c2ccoc2)n2ccnc2c1 | -3.71% |
| CCN1C(=O)c2ccccc2S(=O)(=O)c2ccc(C(=O)NC(C)C)cc21 | -0.906% |
| CC1CN(Cc2c(O)ccc3c(=O)c(-c4ccccc4Cl)coc23)CC(C)O1 (centres undefined) | 0.635% |
| CCCCN1C(=O)C(=Nc2cccc3cnccc23)c2ccccc21 | -3.19% |
| CN(C)CCNc1nc(-c2ccco2)c2c(c1C#N)CC(C)(C)OC2 | -1.66% |
| COc1ccc(C2CC(c3ccc(Cl)cc3)=NN2C(C)=O)cc1 (centres undefined) | -1.06% |
| Cc1ccnc(N2CCC(C(=O)NC3CCCCCC3)CC2)n1 | -2.18% |
| NC(=O)c1[nH]cnc1N=NN(CCO)Cc1ccccc1 | 0.49% |
| CC(Oc1ccc(Cl)cc1Cl)C(=O)NC(Cc1ccccc1)C(=O)O (centres undefined) | 4.79% |
| O=C(NCc1cccnc1)c1ccc2c(c1)OCO2 | -4.15% |
| CS(=O)(=O)N(CC(=O)NCc1ccc2c(c1)OCO2)c1cccc(Cl)c1 | 0.858% |
| C=CCOc1ccc(NC(=O)C2CC(=O)N(C(C)C)C2)cc1 (centres undefined) | -0.242% |
| Oc1cccc(C=NCc2ccccc2)c1 | 1.51% |
| Oc1ccc(NCc2cccc(OCc3ccc(F)cc3)c2)cc1 | -5.89% |
| Cc1cccc(C(=O)NCC(=O)OCc2nnc(-c3ccccc3)o2)c1 | 0.7% |

— PubChem BioAssay AID1053173 (Broad Institute, 2014)
